# PLCb3 inh = inhibitors of human phospholipase C beta3 | Q01970 | AID 720704 | 370,000 tested, 0.18% active | Purified PLC-beta3, fluorogenic substrate, fluorescence | inhibition, % at 12.2 µM; in the data active means inhibition above about 11%
# PLCg1 inh = blocks human PLC-gamma1 enzyme activity; AID 720700; inhibition, % at 12.2 µM; P19174; purified PLC-gamma1, fluorogenic substrate, fluorescence; 370,000 tested, 0.84% active
# MsrA inh = inhibits bovine methionine sulfoxide reductase A | inhibition, % at 15.5 µM | 360,000 tested, 0.75% active | AID 651718 | purified bovine MsrA, absorbance read-out; in the data active means inhibition above about 4.5%
# bovine MsrA act = bovine methionine sulfoxide reductase A activation; purified bovine MsrA, absorbance read-out; activation, % at 10.6 µM; 360,000 tested, 0.3% active; in the data active means activation above about 7.5%
# PLCg1 ctr = PLC-gamma1 inhibition, counter-screen for PLC-beta3 hits; shares compounds with PLCg1 inh; purified PLC-gamma1, fluorogenic substrate, fluorescence; inhibition, % at 12.3 µM; 3,300 tested, 3.1% active
# PLCbeta3 conf = human PLC-beta3 inhibition, confirmation. shares compounds with PLCg1 inh. purified PLC-beta3, fluorogenic substrate fluorescence. inhibition, % at 12.3 µM. 3,300 tested, 1% active. AID 743261; in the data active means inhibition above about 11%
# A number is an active result; i = inactive; nt = no result shown. Compounds with a hit are over-represented: about 1.9% of the library has one in this group of screens. Unless noted, no stated cut-off is given here; in the data, active means inhibition above about 9.5%; inactive means the rest.
SMILES,PLCb3 inh,PLCg1 inh,MsrA inh,bovine MsrA act,PLCg1 ctr,PLCbeta3 conf
O=S(=O)(/N=C(/Nc1ccccc1)C(F)(F)F)c1ccccc1,i,9.6,i,i,i,i
CS(=O)(=O)N1CCN(c2ccc([N+](=O)[O-])c(N3CCOCC3)c2)CC1,i,i,i,i,nt,nt
O=C(Nc1c(-c2ccccc2)nc2ncccn12)c1ccc(F)cc1,i,i,nt,nt,nt,nt
Cc1ccc(NS(=O)(=O)N2CCOCC2)cc1,i,12,i,i,i,i
COCCN1C(=O)c2oc3cc(C)c(C)cc3c(=O)c2C1c1cccc(O)c1 (stereo unspecified),i,15,i,i,i,i
Nc1nc(SCC(=O)Nc2ccccc2Oc2ccccc2)n[nH]1,12,i,i,i,i,i
O=C(c1cc2cccc([N+](=O)[O-])c2oc1=O)N1CCOCC1,i,12,i,i,i,i
Cc1cc(N2CCN(CC(C)(C)O)C[C@@H]2C)ccc1N1CCN(Cc2ccccc2)[C@@H](C)C1,i,i,i,nt,nt,nt
Cc1ccc(NC(=S)NCc2ccc(Cl)cc2)c(C)c1,i,11,i,i,i,i
CCCCCC(=O)NC(=S)Nc1ccc(Cl)cn1,i,10.3,i,i,i,i
N#C/C(=C\c1ccccc1)C(=O)NNS(=O)(=O)c1cccc([N+](=O)[O-])c1,i,11,i,i,i,i
CC(=O)Nc1ccc(S(=O)(=O)Nc2nnc(C)s2)cc1,i,i,i,i,nt,nt
O=C1N[C@@H](Cc2ccccc2)C(=O)N2[C@H]1CSCCS2(=O)=O,i,i,i,nt,nt,nt
Cc1ccc([N+](=O)[O-])cc1-c1[nH]c(-c2ccc(O)c(O)c2)nc1-c1ccccc1,i,9.7,i,i,i,i
COc1cccc(CC(=O)OCC(=O)c2cc(OC)ccc2OC)c1,i,i,i,i,nt,nt
O=C(Nc1cccc(Cl)c1)C1C2CCC3C(CCC21)C3(Cl)Cl (stereo unspecified),i,i,i,i,nt,nt
CNC(=S)N/N=C/c1ccc(-c2ccc(Cl)c([N+](=O)[O-])c2)o1,i,i,i,i,nt,nt
C/C(=N\Nc1ccc(S(=O)(=O)N2CCCCC2)cn1)c1ccc(O)cc1,i,i,i,i,nt,nt
O=C1CS/C(=N/N=C/c2ccncc2)N1,i,i,i,i,nt,nt
CC1=C(C(=O)OCc2ccc([N+](=O)[O-])cc2)N2C(=O)C(NC(=O)Cc3ccccc3)C2SC1 (stereo unspecified),i,24,i,i,24,i
COC(=O)[C@H](N[C@H](/C=C/c1ccccc1)[C@@H](O)Cc1ccccc1)c1ccccc1,i,i,i,nt,nt,nt
CCCCCC(=O)NC1CCCCN(Cc2ccccc2C)C1=O (stereo unspecified),i,i,nt,nt,nt,nt
COc1ccc([C@H]2N[C@]3(CCCN(Cc4ccc(Br)cc4)C3=O)[C@H]3C(=O)N(C)C(=O)[C@@H]23)cc1,i,i,i,i,nt,nt
N/C(=N\NS(=O)(=O)c1ccc(Cl)cc1)c1ccccn1,i,10.3,i,i,i,i
COc1ccc(CN2C(=O)CN=C2Nc2cccc(C)c2C)cc1,i,9.8,i,i,i,i
SMILES,PLCb3 inh,PLCg1 inh,MsrA inh,bovine MsrA act,PLCg1 ctr,PLCbeta3 conf
O=c1oc2ccc(NS(=O)(=O)c3cccc4cccnc34)cc2s1,i,10,i,i,i,i
N#C/C(=C/c1cccc([N+](=O)[O-])c1)C(=O)Nc1ccccc1O,i,i,i,i,nt,nt
CO[C@H]1CN(C)C(=O)c2ccc(NC(=O)NC(C)C)cc2OC[C@H](C)NC[C@H]1C,i,i,i,nt,nt,nt
COc1ccc(N2CCN(C(=O)CNC(=O)Cc3ccccc3)CC2)cc1,i,10,i,i,i,i
COc1cccc(C(=O)NC2CC3CCCC(C2)N3CC(=O)Nc2ccccc2)c1 (stereo unspecified),i,i,i,i,nt,nt
COc1ccc(CN(C)CC(=O)Nc2ccc(Cl)cc2C(F)(F)F)c(OC)c1,i,12.6,i,i,i,i
COC(=O)C[C@@H]1CC[C@H]2[C@H](COc3ccc(NC(=O)c4ccc(OC)cc4)cc3C(=O)N2C)O1,i,i,nt,nt,nt,nt
COCC#Cc1ccc2c(c1)O[C@@H](CN(C)C(=O)Nc1ccc(OC)cc1)[C@H](C)CN([C@H](C)CO)S2(=O)=O,i,i,i,i,nt,nt
N#C/C(=C\c1ccc(Cl)cc1)c1n[nH]c(Cn2cncn2)n1,i,i,i,i,nt,nt
